Inconclusive results are not listed. Calls of active or inactive are those of the source. The call rests on the fitted dose curve; in most records, active means well fitted curve in the direction sought with a large enough effect in the repeat runs; inconclusive means weak or mixed curves; inactive means no such curve, though single readings can be large; an effect the other way counts as inactive or inconclusive.
Assays:
[1] = A CellTox Green Cytotoxicity Assay to monitor cytotoxicity in HepG2 cells - 0 hour (AID 1224882); further: nearly all actives have a fitted effect of over 35% in size
How it was run: (§1)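 Using 1536-well format, dye-containing HepG2 suspension was seeded, allowed 5 h at 37 C/5% CO2, dosed by pintool with compounds, positive and negative controls, and imaged for fluorescence across 40 h.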

[2] = A CellTox Green Cytotoxicity Assay to monitor cytotoxicity in HepG2 cells - 32 hour (AID 1224883); further: nearly all actives have a fitted effect of over 50% in size; further: potency means the concentration at half of the fitted maximal effect
How it was run: as §1

[3] = A CellTox Green Cytotoxicity Assay to monitor cytotoxicity in HEK293 cells - 8 hour (AID 1224884); further: nearly all actives have a fitted effect of over 35% in size; further: potency means the concentration at half of the fitted maximal effect
How it was run: (§2)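 Fluorescence intensity, read at 0, 8, 16, 24, 32 and 40 h of compound treatment, reflected dye binding to DNA of dead HEK293 cells; compounds (23 nL, DMSO) were added 5 h after plating cells with reagent.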

[4] = qHTS RealTime-Glo MT Cell Viability Assay in HepG2 cells - 16 hour (AID 1224885); further: nearly all actives have a fitted effect of over 50% in size; further: potency means the concentration at half of the fitted maximal effect
How it was run: (§3)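 Real-time, nonlytic viability: 600 HepG2 cells/well mixed with NanoLuc enzyme plus prosubstrate; 5 h settle, compound (DMSO) added by pintool; luminescence monitored over 40 h at 37 C.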

[5] = qHTS RealTime-Glo MT Cell Viability Assay in HEK293 cells - 24 hour (AID 1224886); further: nearly all actives have a fitted effect of over 50% in size; further: potency means the concentration at half of the fitted maximal effect; on activity change, negative = cytotoxicity: top concentration of the series differs between compounds
How it was run: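 Cells + reagent dispensed (600 cells/well, HEK293) → 5 h at 37 C/5% CO2 → 23 nL compound in DMSO pinned → 40 h at 37 C → luminescence read at 0, 8, 16, 24, 32, 40 h.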

[6] = qHTS RealTime-Glo MT Cell Viability Assay in HEK293 cells - 8 hour (AID 1224887); further: nearly all actives have a fitted effect of over 50% in size; further: potency means the concentration at half of the fitted maximal effect; on activity change, negative = cytotoxicity: top concentration of the series differs between compounds
How it was run: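 Viable HEK293 cells reduce a cell-permeant prosubstrate; the product diffuses out and is consumed by NanoLuc in the medium to give light. Compounds went in after a 5 h incubation and plates were read over the treatment course.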

[7] = A CellTox Green Cytotoxicity Assay to monitor cytotoxicity in HEK293 cells - 16 hour (AID 1224888); further: nearly all actives have a fitted effect of over 35% in size; further: potency means the concentration at half of the fitted maximal effect
How it was run: as §2

[8] = qHTS RealTime-Glo MT Cell Viability Assay in HepG2 cells - 0 hour (AID 1224889); further: nearly all actives have a fitted effect of over 50% in size
How it was run: as §3

[9] = A CellTox Green Cytotoxicity Assay to monitor cytotoxicity in HepG2 cells - 8 hour (AID 1224890); further: nearly all actives have a fitted effect of over 45% in size; further: potency means the concentration at half of the fitted maximal effect
How it was run: as §1
On the % scale 0 is the no-effect control and ±100 the full control effect.

CCC(N)(CO)CO
inactive: Potency [1] | Potency [2] | Potency [3] | Potency [4] | Potency [5] | Potency [6] | Potency [7] | Potency [8] | Potency [9]

COCCCC/C(=N\OCCN)c1ccc(C(F)(F)F)cc1
inactive: Potency [1] | Potency [3] | Potency [4] | Potency [6] | Potency [7] | Potency [8] | Potency [9]
active: Potency [2] 26.8 µM

O=C1C=CC(=O)N1c1ccc(Cc2ccc(N3C(=O)C=CC3=O)cc2)cc1
inactive: Potency [1] | Potency [8]
active: Potency [2] 9.77 µM | Potency [3] 54.9 µM | Potency [4] 12.3 µM | Potency [5] 13.8 µM | Potency [6] 21.9 µM | Potency [7] 49 µM | Potency [9] 17.4 µM

CCCCCCCCn1sc(Cl)c(Cl)c1=O
inactive: Potency [1]
active: Potency [2] 12.3 µM | Potency [3] 2.45 µM | Potency [4] 4.9 µM | Potency [5] 3.89 µM | Potency [6] 3.47 µM | Potency [9] 17.4 µM

O=CC=C(c1ccccc1)c1ccccc1
active: Potency [5] 17.5 µM
inactive: Potency [1] | Potency [2] | Potency [3] | Potency [4] | Potency [7] | Potency [8] | Potency [9]

CC1=C(C(=O)OC(C)C)C(c2cccc([N+](=O)[O-])c2)C(C(=O)OC2CN(C(c3ccccc3)c3ccccc3)C2)=C(N)N1 (configuration not stated)
inactive: Potency [1] | Potency [3] | Potency [7] | Potency [8]
active: Potency [2] 23.9 µM | Potency [4] 21.3 µM

CCCCCCCCCCCC(=O)NCCCN(C)C
active: Potency [2] 24.5 µM | Potency [3] 54.9 µM | Potency [4] 49 µM | Potency [5] 43.6 µM | Potency [6] 49 µM | Potency [7] 54.9 µM | Potency [9] 54.9 µM
inactive: Potency [1] | Potency [8]

CC(C)(C)NC(=O)[C@@H]1C[C@@H]2CCCC[C@@H]2CN1C[C@@H](O)[C@H](Cc1ccccc1)NC(=O)[C@H](CC(N)=O)NC(=O)c1ccc2ccccc2n1
active: Potency [2] 55.7 µM | Potency [4] 55.7 µM | Potency [5] 19.7 µM | Potency [6] 19.7 µM
inactive: Potency [1] | Potency [3] | Potency [7] | Potency [8] | Potency [9]

O=C(NOCC1CC1)c1ccc(F)c(F)c1Nc1ccc(I)cc1Cl
active: Potency [2] 0.0849 µM
inactive: Potency [1] | Potency [3] | Potency [4] | Potency [7] | Potency [8] | Potency [9]

O=[N+]([O-])c1cc([N+](=O)[O-])c2ccc(S(=O)(=O)O)cc2c1O
inactive: Potency [1] | Potency [2] | Potency [3] | Potency [4] | Potency [5] | Potency [6] | Potency [7] | Potency [8] | Potency [9]

COc1cc(/C=C/C(=O)O[C@H]2CC[C@]34C[C@]35CC[C@]3(C)[C@@H]([C@H](C)CCC=C(C)C)CC[C@@]3(C)[C@@H]5CC[C@H]4C2(C)C)ccc1O
inactive: Potency [1] | Potency [2] | Potency [3] | Potency [4] | Potency [5] | Potency [6] | Potency [8] | Potency [9]

CCC(Cl)C(Cl)C(Cl)CC(Cl)C(Cl)C(C)Cl (configuration not stated)
inactive: Potency [1] | Potency [2] | Potency [3] | Potency [4] | Potency [5] | Potency [7] | Potency [8] | Potency [9]

Cc1cc(O)c(C(C)(C)C)cc1Sc1cc(C(C)(C)C)c(O)cc1C
inactive: Potency [1] | Potency [3] | Potency [7] | Potency [8] | Potency [9]
active: Potency [2] 61.5 µM | Potency [4] 48.9 µM | Potency [5] 21.8 µM | Potency [6] 24.5 µM

CC(NN)c1ccccc1 (configuration not stated)
inactive: cytotoxicity [1] -2.26% [at 15.8 µM] | cytotoxicity increase [2] -12.7% [at 15.8 µM] | cytotoxicity increase [3] -1.23% [at 15.8 µM] | activity change, negative = cytotoxic [4] 0.634% [at 15.8 µM] | activity change, negative = cytotoxicity [5] -0.0571% [at 15.8 µM] | activity change, negative = cytotoxicity [6] -8.04% [at 15.8 µM] | activity change [7] -3.48% [at 15.8 µM, active compounds read high] | activity change, negative = cytotoxicity [8] -3.22% [at 15.8 µM] | cytotoxicity increase [9] -3.04% [at 15.8 µM]

CCCCCCCC/C=C\CCCCCCCCOCCO
inactive: Potency [1] | Potency [3] | Potency [7] | Potency [8]
active: Potency [2] 63.7 µM | Potency [5] 3.19 µM

O=C(Oc1ccccc1)c1ccccc1C(=O)Oc1ccccc1
inactive: Potency [1] | Potency [2] | Potency [3] | Potency [5] | Potency [6] | Potency [9]

C=CC(=O)OCC(CO)(COCC(COC(=O)C=C)(COC(=O)C=C)COC(=O)C=C)COC(=O)C=C
active: Potency [2] 21.6 µM | Potency [4] 5.43 µM
inactive: Potency [1] | Potency [3] | Potency [9]

O=C(Oc1cccc2cccnc12)c1ccccc1
inactive: Potency [1] | Potency [3] | Potency [4] | Potency [5] | Potency [6] | Potency [8] | Potency [9]
active: Potency [2] 0.338 µM

COc1cccc(N)c1
inactive: Potency [1] | Potency [2] | Potency [3] | Potency [4] | Potency [5] | Potency [6] | Potency [7] | Potency [8] | Potency [9]

CCCCCCCCCCn1cc[n+](CCCCCCCCCC)c1C
inactive: Potency [1]
active: Potency [2] 17.4 µM | Potency [3] 19.5 µM | Potency [4] 21.9 µM | Potency [5] 2.19 µM | Potency [6] 21.9 µM | Potency [7] 19.5 µM | Potency [9] 39 µM

Source: PubChem BioAssay (Tox21)
